Source: PubChem BioAssay
Shown are actives, neighbours in structure and some others; about 2.4% of the full set was active somewhere.
CHO-K1 Ca ag: counter-screen for M1 agonists: effect in parental CHO-K1 cells; Fluo-8 calcium fluorescence; scaled to maximal ATP response, vehicle zero; activation, % at 3 µM; 360,000 compounds, 0.48% hits; in the data active = activation above about 15%;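 also: untransfected CHO-K1 host cells lacking M1 receptor as counterscreen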
CHRM1 agonist: human M1 muscarinic receptor agonists, primary screen, Fluo-8 calcium fluorescence, CHO-K1 cells, HTS | Muscarinic acetylcholine receptor M1 (Homo sapiens), P11229 | CHO-K1 hM1, agonist mode; 0% DMSO, 100% acetylcholine EC100 | activation, % at 3 µM | 360,000 compounds, 0.33% hits | AID 588814, 2011;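 active = activation above the run's mean compound activation plus 3 SD, cut at about 16% in these data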;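 also: peak over basal fluorescence ratio within a 140 s kinetic read after compound addition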
Target sequence (P11229 whole entry, looked up): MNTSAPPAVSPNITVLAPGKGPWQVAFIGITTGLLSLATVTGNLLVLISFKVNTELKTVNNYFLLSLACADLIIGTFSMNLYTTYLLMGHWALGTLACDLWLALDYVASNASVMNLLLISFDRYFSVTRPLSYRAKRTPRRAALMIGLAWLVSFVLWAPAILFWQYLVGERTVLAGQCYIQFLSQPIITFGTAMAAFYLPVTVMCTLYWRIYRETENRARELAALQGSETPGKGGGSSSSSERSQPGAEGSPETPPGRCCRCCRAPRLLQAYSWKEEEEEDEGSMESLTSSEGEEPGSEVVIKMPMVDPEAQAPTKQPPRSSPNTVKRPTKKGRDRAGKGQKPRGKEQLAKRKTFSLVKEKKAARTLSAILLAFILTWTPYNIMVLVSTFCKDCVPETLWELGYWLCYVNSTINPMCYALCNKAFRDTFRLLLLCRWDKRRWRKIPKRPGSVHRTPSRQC
M1 PAM parental: nonselective calcium activators in parental CHO-K1 cells, primary screen, counter-screen for M1 PAM project, cell-based, Fluo-8 calcium fluorescence, full deck, 1536-well | ATP EC20; 0% at ATP EC20, 100% at ATP max | AID 602247, 2012 | 360,000 compounds, 0.02% hits | activation, % at 3 µM;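 active = activation above the run cutoff, the mean activation of all test compounds plus 3 SD, cut at about 40% in these data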;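 also: peak over basal fluorescence ratio in a 140 s read after ATP addition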
CHRM1 antagonist: human M1 muscarinic receptor antagonists, primary screen, CHO-K1 cells, Fluo-8 calcium fluorescence, 1536-well; Muscarinic acetylcholine receptor M1 (Homo sapiens), P11229; CHO-K1 hM1, ACh EC80 antagonist; inhibition, % at 3 µM; 360,000 compounds, 1.3% hits; AID 588852, 2011;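 active = percent inhibition above its own plate's cutoff, namely the mean of that plate's compound wells plus 3 SD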;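 also: peak over basal fluorescence ratio during 140 s after agonist addition; 0% = ACh EC80 plus DMSO and 100% = DMSO alone without agonist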
M1 PAM: human M1 muscarinic receptor positive allosteric modulators, primary screen, CHO-K1 cells, Fluo-8 calcium fluorescence, 1536-well | CHO-K1 hM1, ACh EC20; 0% = ACh EC20, 100% = maximal ACh | activation, % at 3 µM | 360,000 compounds, 0.088% hits; in the data active = activation above about 19%, passing the limit was not always enough
CHO-K1 Ca antag: counter-screen for M1 antagonists: effect in parental CHO-K1 cells; ATP-induced calcium, Fluo-8 fluorescence; inhibition, % at 3 µM; 360,000 compounds, 0.6% hits;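 active = inhibition above a per-plate cutoff, the plate's mean sample inhibition plus 3 SD, cut at about 24% in these data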;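 also: 0% = DMSO plus EC80 ATP and 100% = DMSO alone without ATP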
* hit, by the source's call.

SMILES	CHO-K1 Ca ag	CHRM1 agonist	M1 PAM parental	CHRM1 antagonist	M1 PAM	CHO-K1 Ca antag
COc1ccc(/C=N/NC(=O)c2ccc(-c3ccccc3)cc2)cc1O	2	-4	-3	11	-8	13
COc1ccc(OC(C)C(=O)N2CCc3ccccc3C2)cc1 (configuration not stated)	0	-1	-7	-4	7	25*
CCC(=O)N1N=C(c2cccs2)CC1c1ccco1 (configuration not stated)	-1	-11	1	-2	4	11
Cc1ccc(NS(=O)(=O)c2ccc(C(=O)NCc3ccncc3)cc2)cc1	15*	18*	6	2	5	5
CC(=O)C1=C(c2ccccc2)NC(=S)NC1c1cc(Cl)c(OC(C)C)c(Cl)c1 (configuration not stated)	24*	-1	22	0	4	10
CC(C)NC(=S)NC(=O)c1ccc(Cl)cc1Cl	1	-10	17	-14	0	-14
O=C(CN(C(=O)c1ccccc1Cl)N1C(=O)CCCC1=O)c1ccc(Cl)cc1	1	-5	17	-9	3	-14
CC1CCCN(CCOCCOc2ccc(Br)cc2Cl)C1 (configuration not stated)	2	-12	19	42*	-27	-9
c1ccc(C(CN2CCCCC2)Oc2ccccn2)cc1 (configuration not stated)	0	-5	-22	83*	-27	9
O=C1CS(=O)(=O)c2ccccc2N1	1	4	-8	-13	27	-13
CC(=O)NCc1nc2ccccc2n1Cc1ccccc1F	0	-2	-8	14	-1	24*
CN1CCC(C2(O)c3ccccc3CSc3sccc32)CC1 (configuration not stated)	1	-6	5	18	-17	4
NC1=NC(=O)C(Cc2ccc(Br)cc2)S1 (configuration not stated)	1	-1	10	-7	5	-16
COc1cccc(/C=C/C(=O)OCC(=O)Nc2cccc(S(=O)(=O)NC3=NCCCCC3)c2)c1	4	-2	1	12	-14	1
O=C(CNC(=O)c1ccc(S(=O)(=O)N2CCCC2)cc1)N/N=C/c1ccc(Cl)cc1	0	-8	6	-6	1	6
COc1ccc(C(=O)/C=C2/C(=O)Nc3ccccc32)cc1OC	2	18*	2	33*	24	-8
CCOC(=O)Nc1ccc2c(c1)N(C(=O)CCN1CCN(C)CC1)c1ccccc1S2	0	12	5	-20	-11	1
c1cnc(N2CC[N+]3(CCCC3)CC2)nc1	0	-6	13	33*	-23	-3
CC1(C)Cc2c(C#N)c(N3CCCC3)nc(-c3ccco3)c2CO1	0	-2	10	3	1	-9
Cc1ccc(CNC(=O)C2CCCN(S(=O)(=O)N3CC(C)CC(C)C3)C2)cc1 (configuration not stated)	0	-6	13	29	-11	-9
CCNC(=O)C1CC(=O)N(CCCc2ccccc2)C(=Nc2ccccc2)S1 (configuration not stated)	19*	-4	10	-12	7	1
CC(=O)Nc1ccc(NC(=O)c2csc([C@@H]3C[C@H](O)[C@@H](CO)O3)n2)cc1	6	-1	12	-3	2	-5
O=C(NC(=S)N1CCCCC1CO)c1cccs1 (configuration not stated)	0	0	-2	-5	1	-7
Cc1c(C)c2cc(Cl)c(OCC(=O)NC3CC(C)(C)NC(C)(C)C3)cc2oc1=O	1	-12	0	3	-3	-8
COc1ccc(C(=O)C2CCCN(Cc3ccc4nonc4c3)C2)c(OC)c1 (configuration not stated)	2	-6	-9	6	-2	9
SMILES	CHO-K1 Ca ag	CHRM1 agonist	M1 PAM parental	CHRM1 antagonist	M1 PAM	CHO-K1 Ca antag
Cc1cnc(CNC(=O)C2CCC(=O)N(CCc3ccc(Cl)cc3)C2)cn1 (configuration not stated)	0	5	-9	-2	10	12
CN(C)CCOc1cc(Cl)cc(Cl)c1	0	-10	10	-5	-9	1
O=C1CCC/C(=N\NC(=O)c2ccc(CSc3cccc4cccnc34)cc2)C1	0	20*	20	-14	11	-12
CCOc1ccccc1CN1CCCC(C(=O)Nc2cccc(-n3cccn3)c2)C1 (configuration not stated)	11	-2	20	71*	-22	-7
CCOC(=O)C1=C(NC(=S)NC(=O)c2ccccc2)c2ccccc2CC1(C)CC (configuration not stated)	20*	-3	22	20	-4	-5
N#CC1(NC(=O)CN2CCc3ccccc3C2)CCCC1	0	-6	13	-4	10	2
CCOC(=O)c1sc(NC(C)=O)cc1C	0	-3	15	-14	8	-8
CN1CCN(C(CNC(=O)C(=O)NC2CCCC2)c2ccc(F)cc2)CC1 (configuration not stated)	0	-8	-3	-7	7	53*
COc1cccc(CN2CCN(C(=O)c3ccc(-c4ccccc4)cc3)CC2)c1	16*	-4	11	10	-3	5
Cc1cc(N2CCCC2=O)cc(C)c1S(=O)(=O)NCCOc1ccc(C(C)(C)C)cc1	14	6	5	39*	-17	27*
CC(=O)c1cccc(NC(=O)Nc2ccc3c(c2)N(C)C(=O)CS3)c1	15	5	-1	35*	-18	8
COc1ccc(OCCOC(=O)Nc2ccccc2)cc1	1	-4	4	31*	-1	4
C/C(=N\n1c(C)nc2ccccc2c1=O)c1ccc(C)o1	0	-1	-1	-10	28*	-6
CCN(CC)CCNC(=O)c1cc(Br)c(N)cc1OC	0	-4	-13	-23	3	35*
O=C1C=CC(c2ccccc2)(c2ccccc2)CC1	-1	-6	10	-27	12	-16
Cc1ccc(S(=O)(=O)N2CCC(C(=O)NCc3ccccc3CN3CCCC3)CC2)cc1	0	-8	4	35*	-23	-3
Cc1cc(C)c2c(CN3CCN(Cc4ccccc4)CC3)cc(=O)oc2c1	17*	-1	-4	28	-20	-2
COCCNc1nc(NCc2ccccc2)nc2ccsc12	77*	79*	-16	100*	-33	95*
COc1cccc(NC(=S)NC(=O)Cc2ccc(Cl)cc2)c1	23*	37*	23	7	8	6
Cc1ccc(Cl)cc1-c1cc(C(=O)N2CCc3ccccc3C2)[nH]n1	-1	-2	-7	-11	4	0
O=C(CNC1CCCCC1)Nc1cccc([N+](=O)[O-])c1	-1	-1	-25	-5	9	5
